# Paper PMC7862700, “An all-to-all approach to the identification of sequence-specific readers for epigenetic DNA modifications on cytosine”
# Legend:
# Assay in all cases: DAPPL (digital affinity profiling via proximity ligation, sequencing); 10 mM Tris-HCl pH 7.5, 50 mM NaCl, 1 mM DTT, 4% glycerol, room temperature, 30 min; GST-TFs on glutathione beads, 16-mer random dsDNA library, 0.1% formaldehyde crosslink after washing; high values mean tight binding
# Conditions in all cases: protein: recombinant; tags: N-terminal GST; dsDNA, one strand shown
# FLI1 = target: T1, FLI1 (Homo sapiens, UniProt Q01543 1-452)
# T1 sequence: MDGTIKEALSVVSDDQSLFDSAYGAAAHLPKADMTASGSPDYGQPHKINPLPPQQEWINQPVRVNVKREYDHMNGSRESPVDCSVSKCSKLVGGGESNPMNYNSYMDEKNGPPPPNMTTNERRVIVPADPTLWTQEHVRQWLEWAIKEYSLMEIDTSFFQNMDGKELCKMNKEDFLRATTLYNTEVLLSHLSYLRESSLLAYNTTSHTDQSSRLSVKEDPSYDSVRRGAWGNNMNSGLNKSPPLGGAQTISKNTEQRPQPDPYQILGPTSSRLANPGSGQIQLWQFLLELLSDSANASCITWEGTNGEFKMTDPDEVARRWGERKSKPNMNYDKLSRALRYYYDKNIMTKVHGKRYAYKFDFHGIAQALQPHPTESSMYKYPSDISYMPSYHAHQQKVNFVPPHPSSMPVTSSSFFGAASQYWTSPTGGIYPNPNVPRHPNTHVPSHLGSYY
# Outline: (§1)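 The binding signal reported is, for every hexamer, its read frequency for a factor over its read frequency for the tag-only sample. Reads came from pools of yeast-expressed, GST-fused human transcription factors on glutathione beads, barcoded with DNA and mixed with that sample, which were incubated with 200 nmole of a random double-stranded 16-mer DNA library in Tris/NaCl/DTT/glycerol buffer at room temperature for 30 min. After washing, the pools were crosslinked with 0.1% formaldehyde, proximity-ligated with BsaI/T4 ligase for 1 h at 37 °C, PCR-amplified and sequenced on an Illumina NextSeq500.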
# ELK1 = target: T2, ELK1 (Homo sapiens, UniProt P19419 1-428)
# T2 sequence: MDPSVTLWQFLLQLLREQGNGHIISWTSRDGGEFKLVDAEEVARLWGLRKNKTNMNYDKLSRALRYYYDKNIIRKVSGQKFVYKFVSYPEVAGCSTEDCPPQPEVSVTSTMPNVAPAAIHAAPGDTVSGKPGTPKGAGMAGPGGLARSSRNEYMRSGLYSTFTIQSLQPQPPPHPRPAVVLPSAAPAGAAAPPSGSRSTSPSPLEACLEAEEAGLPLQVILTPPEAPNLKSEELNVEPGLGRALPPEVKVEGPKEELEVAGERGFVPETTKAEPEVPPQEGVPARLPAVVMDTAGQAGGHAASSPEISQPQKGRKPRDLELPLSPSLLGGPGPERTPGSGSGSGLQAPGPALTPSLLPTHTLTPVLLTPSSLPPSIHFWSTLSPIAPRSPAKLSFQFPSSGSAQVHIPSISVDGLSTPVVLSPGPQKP
# Outline: as §1
# GABPA = target: T3, GABPA (Homo sapiens, UniProt Q06546 1-454)
# T3 sequence: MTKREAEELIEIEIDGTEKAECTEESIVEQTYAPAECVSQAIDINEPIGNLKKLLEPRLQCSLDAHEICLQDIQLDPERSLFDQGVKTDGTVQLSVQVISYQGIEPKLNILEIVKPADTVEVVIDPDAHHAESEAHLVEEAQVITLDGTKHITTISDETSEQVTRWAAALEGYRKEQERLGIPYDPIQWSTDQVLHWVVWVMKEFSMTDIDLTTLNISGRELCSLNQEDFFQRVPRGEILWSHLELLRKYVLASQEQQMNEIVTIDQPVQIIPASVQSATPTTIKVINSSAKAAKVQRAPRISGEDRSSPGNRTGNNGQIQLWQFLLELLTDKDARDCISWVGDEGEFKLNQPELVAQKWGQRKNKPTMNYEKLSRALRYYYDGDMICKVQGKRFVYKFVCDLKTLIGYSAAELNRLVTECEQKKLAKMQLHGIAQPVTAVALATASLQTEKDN
# Outline: as §1
# ERG = target: T4, ERG (Homo sapiens, UniProt P11308 1-479)
# T4 sequence: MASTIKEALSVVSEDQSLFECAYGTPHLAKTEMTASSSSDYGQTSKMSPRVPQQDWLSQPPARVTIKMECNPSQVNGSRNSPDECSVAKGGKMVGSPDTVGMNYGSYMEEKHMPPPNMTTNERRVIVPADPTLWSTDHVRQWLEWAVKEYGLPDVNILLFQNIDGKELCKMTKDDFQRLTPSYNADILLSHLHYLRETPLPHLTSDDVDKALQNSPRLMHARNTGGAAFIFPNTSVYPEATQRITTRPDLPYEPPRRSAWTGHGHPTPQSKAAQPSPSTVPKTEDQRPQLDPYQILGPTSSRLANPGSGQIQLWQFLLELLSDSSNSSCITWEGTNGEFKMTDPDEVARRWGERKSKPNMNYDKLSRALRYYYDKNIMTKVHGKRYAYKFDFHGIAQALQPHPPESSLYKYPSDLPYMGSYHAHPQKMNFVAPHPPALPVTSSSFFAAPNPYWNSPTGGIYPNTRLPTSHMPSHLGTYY
# Outline: as §1
# EHF = target: T5, EHF (Homo sapiens, UniProt Q9NZC4 1-300)
# T5 sequence: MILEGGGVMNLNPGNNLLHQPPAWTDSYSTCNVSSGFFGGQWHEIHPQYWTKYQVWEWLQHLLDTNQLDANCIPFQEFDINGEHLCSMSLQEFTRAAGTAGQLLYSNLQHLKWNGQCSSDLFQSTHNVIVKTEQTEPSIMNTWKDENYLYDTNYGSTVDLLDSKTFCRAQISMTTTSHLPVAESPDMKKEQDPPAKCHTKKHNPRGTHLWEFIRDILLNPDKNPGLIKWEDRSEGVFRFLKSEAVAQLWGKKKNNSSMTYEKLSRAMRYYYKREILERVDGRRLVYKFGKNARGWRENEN
# Outline: as §1
# SPI1 = SPI1 (Homo sapiens, UniProt P17947 1-270)
# Outline: as §1
# SPIB = SPIB (Homo sapiens, UniProt Q01892 1-262)
# Sequence of SPIB (Q01892 whole entry): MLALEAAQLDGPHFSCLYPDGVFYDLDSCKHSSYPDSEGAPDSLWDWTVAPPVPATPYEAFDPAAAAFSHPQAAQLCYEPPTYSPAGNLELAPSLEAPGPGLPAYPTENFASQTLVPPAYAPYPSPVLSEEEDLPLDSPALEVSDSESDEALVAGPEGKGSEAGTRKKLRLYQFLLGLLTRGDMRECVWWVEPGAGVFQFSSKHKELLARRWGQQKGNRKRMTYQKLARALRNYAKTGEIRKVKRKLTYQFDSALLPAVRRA
# Outline: as §1
# FEV = target: T6, FEV (Homo sapiens, UniProt Q99581 1-238)
# T6 sequence: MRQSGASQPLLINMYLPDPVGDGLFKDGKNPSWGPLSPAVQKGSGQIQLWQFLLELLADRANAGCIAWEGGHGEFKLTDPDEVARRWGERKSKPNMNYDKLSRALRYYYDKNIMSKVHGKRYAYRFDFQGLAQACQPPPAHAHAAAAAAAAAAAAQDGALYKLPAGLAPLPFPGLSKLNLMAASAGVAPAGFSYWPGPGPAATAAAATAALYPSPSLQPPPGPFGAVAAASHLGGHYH
# Outline: as §1
# ETV5 = ETV5 (Homo sapiens, UniProt P41161 1-510)
# Sequence of ETV5 (P41161 whole entry): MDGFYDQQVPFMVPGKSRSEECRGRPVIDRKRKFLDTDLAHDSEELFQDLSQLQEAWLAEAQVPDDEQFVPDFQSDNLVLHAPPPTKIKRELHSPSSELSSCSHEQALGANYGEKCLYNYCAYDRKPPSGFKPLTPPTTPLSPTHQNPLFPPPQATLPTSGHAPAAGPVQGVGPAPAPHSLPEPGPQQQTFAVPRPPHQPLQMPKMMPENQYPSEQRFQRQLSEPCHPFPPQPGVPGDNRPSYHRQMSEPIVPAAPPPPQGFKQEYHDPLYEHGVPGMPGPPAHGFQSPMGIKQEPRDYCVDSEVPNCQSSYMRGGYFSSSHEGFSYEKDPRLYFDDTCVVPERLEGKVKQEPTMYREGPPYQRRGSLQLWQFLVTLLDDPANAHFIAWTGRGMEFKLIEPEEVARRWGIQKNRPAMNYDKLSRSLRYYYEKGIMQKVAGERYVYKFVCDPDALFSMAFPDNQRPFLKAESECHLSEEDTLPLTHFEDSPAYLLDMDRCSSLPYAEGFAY
# Outline: as §1
# SPIC = target: T7, SPIC (Homo sapiens, UniProt Q8N5J4 1-248)
# T7 sequence: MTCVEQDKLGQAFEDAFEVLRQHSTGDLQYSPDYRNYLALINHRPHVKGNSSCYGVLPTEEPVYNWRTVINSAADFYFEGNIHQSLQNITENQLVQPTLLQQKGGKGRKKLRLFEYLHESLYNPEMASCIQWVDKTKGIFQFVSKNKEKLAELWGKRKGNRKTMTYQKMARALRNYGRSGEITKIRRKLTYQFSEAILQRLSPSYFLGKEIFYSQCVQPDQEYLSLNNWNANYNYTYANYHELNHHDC
# Outline: as §1
# ELF4 = ELF4 (Homo sapiens, UniProt Q99607 1-663)
# Sequence of ELF4 (Q99607 whole entry): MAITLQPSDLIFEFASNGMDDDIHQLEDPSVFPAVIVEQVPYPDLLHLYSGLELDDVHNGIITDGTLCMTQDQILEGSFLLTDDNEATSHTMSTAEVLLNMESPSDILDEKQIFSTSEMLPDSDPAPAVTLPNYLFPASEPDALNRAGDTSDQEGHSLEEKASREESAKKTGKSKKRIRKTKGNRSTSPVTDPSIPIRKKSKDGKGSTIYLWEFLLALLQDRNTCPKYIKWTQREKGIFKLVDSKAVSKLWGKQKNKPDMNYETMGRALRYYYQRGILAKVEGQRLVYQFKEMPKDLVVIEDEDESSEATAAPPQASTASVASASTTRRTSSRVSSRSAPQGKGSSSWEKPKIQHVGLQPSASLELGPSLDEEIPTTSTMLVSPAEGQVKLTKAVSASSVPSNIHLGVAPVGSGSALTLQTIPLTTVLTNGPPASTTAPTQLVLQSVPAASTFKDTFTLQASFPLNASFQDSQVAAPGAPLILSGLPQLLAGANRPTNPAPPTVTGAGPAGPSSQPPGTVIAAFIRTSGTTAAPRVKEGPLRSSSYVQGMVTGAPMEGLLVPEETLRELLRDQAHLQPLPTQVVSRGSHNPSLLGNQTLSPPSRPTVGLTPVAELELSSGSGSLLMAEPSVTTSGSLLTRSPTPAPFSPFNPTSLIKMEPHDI
# Outline: as §1
# ETV1 = ETV1 (Homo sapiens, UniProt P50549 1-477)
# Sequence of ETV1 (P50549 whole entry): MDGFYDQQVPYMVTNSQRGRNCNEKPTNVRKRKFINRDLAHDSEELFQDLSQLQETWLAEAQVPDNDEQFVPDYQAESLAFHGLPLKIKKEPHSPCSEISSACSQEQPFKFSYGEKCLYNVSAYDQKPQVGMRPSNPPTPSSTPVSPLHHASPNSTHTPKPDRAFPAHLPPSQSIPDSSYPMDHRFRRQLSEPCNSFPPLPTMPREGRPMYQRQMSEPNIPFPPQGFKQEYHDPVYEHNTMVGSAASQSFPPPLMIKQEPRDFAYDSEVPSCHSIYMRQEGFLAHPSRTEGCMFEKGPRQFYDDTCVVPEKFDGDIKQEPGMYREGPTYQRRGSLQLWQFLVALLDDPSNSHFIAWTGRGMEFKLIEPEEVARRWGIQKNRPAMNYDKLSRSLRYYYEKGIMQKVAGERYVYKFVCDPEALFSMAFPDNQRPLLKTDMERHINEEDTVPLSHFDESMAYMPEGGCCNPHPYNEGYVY
# Outline: as §1
# ERF = target: T8, ERF (Homo sapiens, UniProt P50548 1-548)
# T8 sequence: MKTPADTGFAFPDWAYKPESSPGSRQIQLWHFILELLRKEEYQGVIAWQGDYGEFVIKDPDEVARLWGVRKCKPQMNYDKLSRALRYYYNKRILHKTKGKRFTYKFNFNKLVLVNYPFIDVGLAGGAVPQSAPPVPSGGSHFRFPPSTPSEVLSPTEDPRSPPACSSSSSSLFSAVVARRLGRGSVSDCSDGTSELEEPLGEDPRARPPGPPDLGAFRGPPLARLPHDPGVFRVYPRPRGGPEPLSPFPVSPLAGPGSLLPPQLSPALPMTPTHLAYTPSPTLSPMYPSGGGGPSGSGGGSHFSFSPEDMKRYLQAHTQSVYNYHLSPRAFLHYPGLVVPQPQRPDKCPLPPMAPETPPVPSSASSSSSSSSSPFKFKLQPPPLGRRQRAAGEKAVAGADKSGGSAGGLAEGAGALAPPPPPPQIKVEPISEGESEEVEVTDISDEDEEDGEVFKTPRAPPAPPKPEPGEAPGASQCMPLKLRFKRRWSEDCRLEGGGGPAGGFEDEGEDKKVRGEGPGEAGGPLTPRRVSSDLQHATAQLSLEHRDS
# Outline: as §1
# ETV3L = target: T9, ETV3L (Homo sapiens, UniProt Q6ZN32 1-361)
# T9 sequence: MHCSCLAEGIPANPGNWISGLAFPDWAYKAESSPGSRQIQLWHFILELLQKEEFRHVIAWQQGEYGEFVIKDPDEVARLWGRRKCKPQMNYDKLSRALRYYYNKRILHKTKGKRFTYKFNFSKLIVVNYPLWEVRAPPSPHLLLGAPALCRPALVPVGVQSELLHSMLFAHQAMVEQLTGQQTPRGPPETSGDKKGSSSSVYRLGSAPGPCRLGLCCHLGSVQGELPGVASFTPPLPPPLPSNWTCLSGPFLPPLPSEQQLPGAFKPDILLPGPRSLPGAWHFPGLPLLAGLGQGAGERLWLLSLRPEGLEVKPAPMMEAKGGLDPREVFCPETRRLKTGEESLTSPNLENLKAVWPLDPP
# Outline: as §1
# ETV3 = target: T10, ETV3 (Homo sapiens, UniProt P41162-2 1-143)
# T10 sequence: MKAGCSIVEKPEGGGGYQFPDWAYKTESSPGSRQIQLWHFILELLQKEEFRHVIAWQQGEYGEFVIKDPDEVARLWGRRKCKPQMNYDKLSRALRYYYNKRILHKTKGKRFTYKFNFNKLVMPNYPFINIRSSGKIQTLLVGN
# Outline: as §1
sequence,measurement,setting,value
CCGATG,binding signal,FLI1,"1.07 fold enrichment (6-mer frequency, TF over GST control)"
same,binding signal,ELK1,"1.1 fold enrichment (6-mer frequency, TF over GST control)"
same,binding signal,GABPA,"1.18 fold enrichment (6-mer frequency, TF over GST control)"
same,binding signal,ERG,"1.06 fold enrichment (6-mer frequency, TF over GST control)"
same,binding signal,EHF,"1.03 fold enrichment (6-mer frequency, TF over GST control)"
same,binding signal,SPI1,"1.08 fold enrichment (6-mer frequency, TF over GST control)"
same,binding signal,SPIB,"1.2 fold enrichment (6-mer frequency, TF over GST control)"
same,binding signal,FEV,"1.08 fold enrichment (6-mer frequency, TF over GST control)"
same,binding signal,ETV5,"1.11 fold enrichment (6-mer frequency, TF over GST control)"
same,binding signal,SPIC,"1.2 fold enrichment (6-mer frequency, TF over GST control)"
same,binding signal,ELF4,"1.14 fold enrichment (6-mer frequency, TF over GST control)"
same,binding signal,ETV1,"1.1 fold enrichment (6-mer frequency, TF over GST control)"
same,binding signal,ERF,"1.1 fold enrichment (6-mer frequency, TF over GST control)"
same,binding signal,ETV3L,"1.1 fold enrichment (6-mer frequency, TF over GST control)"
same,binding signal,ETV3,"1.12 fold enrichment (6-mer frequency, TF over GST control)"
